Results from PubChem BioAssay (NCATS).
“And” between values parts separate entries of the source, which are not always exact repeats. Identical values can stand only once. Inconclusive results are not listed. Values without a mark were called inactive. The source made the active and inactive calls. The call rests on the fitted dose curve; in most records, active means well fitted activation curve with a large enough effect; inconclusive means small, poorly fitted or top-dose-only effect; inactive means no such curve, though single readings can be large or run the other way.

molecular target: Cellular tumor antigen p53 (Homo sapiens) (UniProt P04637); test: Primary qHTS for small molecule compounds that upregulate eGFP-tagged delta133p53alpha (in N-terminal) cells. (AID 2060322); settings: NCI-H358 eGFP-delta133p53alpha fluorescence, 24 h; activation: stronger effect = higher value; further: nearly all actives have a fitted effect of over 75% in size;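 on activation: series mostly up to about 56 µM; 0% = DMSO vehicle and 100% = reference activator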
Sequence (P04637 whole entry, looked up): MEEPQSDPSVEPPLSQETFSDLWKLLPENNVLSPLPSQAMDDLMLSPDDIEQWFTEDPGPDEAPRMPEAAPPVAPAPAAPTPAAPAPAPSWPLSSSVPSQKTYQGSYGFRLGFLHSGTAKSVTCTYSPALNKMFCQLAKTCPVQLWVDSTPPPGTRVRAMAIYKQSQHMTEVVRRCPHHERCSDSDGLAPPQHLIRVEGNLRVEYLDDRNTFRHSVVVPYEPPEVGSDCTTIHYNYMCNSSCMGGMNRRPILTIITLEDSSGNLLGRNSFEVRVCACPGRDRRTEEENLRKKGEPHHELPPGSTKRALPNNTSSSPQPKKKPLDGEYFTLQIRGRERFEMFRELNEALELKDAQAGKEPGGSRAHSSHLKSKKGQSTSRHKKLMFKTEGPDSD
Procedure, shortened: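 NCI-H358 cells pre-induced 24 h with 10 ng/ml doxycycline to express N-terminal eGFP-delta133p53alpha, then dosed 24 h at 37C without doxycycline; fixed, Hoechst-stained, GFP intensity by laser scanning cytometry, normalized to DMSO (0%) and 57.5 uM 5-azacytidine (100%).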
Potency means the concentration at half of the fitted maximal effect.

How did the activation turn out when CCC(C(N)=O)N1CCCC1=O (centres undefined) was run?
Its activation is -3.35%.

How did the activation turn out when CC1COC2(c3ccccc3Cl)c3cc(Cl)ccc3NC(=O)CN12 (centres undefined) was run?
The activation was 28.5%.

For O=C1CN2CCOC2(c2ccccc2Cl)c2cc(Cl)ccc2N1 (centres undefined), which activation is on record?
Its activation is 14.2%.

With CC(CC(C#N)(c1ccccc1)c1ccccc1)N(C)C (centres undefined) as the compound, how does the activation read?
The activation was 24.3%.

For NC(=O)c1cc([N+](=O)[O-])cc([N+](=O)[O-])c1, which activation is on record?
The activation was 0.837%.

Which activation does the source give for CC1=C(C(=O)O)N2C(=O)[C@@H](N)[C@H]2SC1 here?
Its activation is -3.35%.

For CC=C(C)C(=O)O[C@H]1C(C)=C2[C@@H]3OC(=O)[C@@](C)(O)[C@@]3(O)[C@@H](OC(=O)CCC)C[C@](C)(OC(C)=O)[C@@H]2[C@@H]1OC(=O)CCCCCCC, which activation is on record?
Its activation is -0.0676%.

With C[C@H](N)[C@H](O)c1ccc(O)c(O)c1 as the compound, how does the activation read?
Its activation is -36.8%.

C=CCC1=C(C)C(OC(=O)C2C(C=C(C)C)C2(C)C)CC1=O (centres undefined) was tested. Which activation did it give?
Its activation is 18.6%.

How did the activation turn out when CCN(CC)CCOC(=O)C(C)(c1ccccc1)c1ccccc1 was run?
The activation was -8.47%.

For c1cc2ccc3cccc4ccc(c1)c2c34, which activation is on record?
The activation was 0%.

With CCOC(=O)CC(SP(=S)(OC)OC)C(=O)OCC (centres undefined) as the compound, how does the activation read?
Its activation is -9.21% and 9.21%.

How did the Potency turn out when CCC(OC(C)=O)C(CC(C)NC)(c1ccccc1)c1ccccc1 (centres undefined) was run?
The Potency was 28.5 µM (active).

How did the activation turn out when CN1CCN(C(=O)O[C@H]2c3nccnc3C(=O)N2c2ccc(Cl)cn2)CC1 was run?
The activation was 11.9% and -19.6%.

COC(=O)c1cncn1C(C)c1ccccc1 (centres undefined) was tested. Which activation did it give?
Its activation is -29.3%.

Which activation does the source give for COc1ccc(CN2CCNCC2)c(OC)c1OC here?
The activation was -13%.

With C[C@]12CC[C@@H]3c4ccc(OC(=O)N(CCCl)CCCl)cc4CC[C@H]3[C@@H]1CC[C@@H]2O as the compound, how does the activation read?
Its activation is 11.9%.

Which activation does the source give for O=C(O)CCCc1ccc(N(CCCl)CCCl)cc1 here?
The activation was 7.53% and 20.9%.

For CCCCCCC(=O)CCCCCC/C=C/C[C@@H](O)[C@H](O)[C@@](N)(CO)C(=O)O, which activation is on record?
Its activation is 5.86%.

For CCN(CC)Cc1nccn1-c1ccc([N+](=O)[O-])cc1C(=O)c1ccccc1Cl, which activation is on record?
The activation was -4.18%.

For CN(C)CCc1c[nH]c2ccc(O)cc12, which activation is on record?
The activation was 5.08%.

How did the activation turn out when CN(C)CCc1c[nH]c2cccc(O)c12 was run?
The activation was 15.3%.

With CN1CCC(O)(c2ccc(F)cc2)C(C(=O)c2ccc(F)cc2)C1 (centres undefined) as the compound, how does the activation read?
The activation was -14.1%.

Which activation does the source give for COc1cc(CC(C)N)cc(OC)c1OC (centres undefined) here?
The activation was -10.7%.

Which activation does the source give for C=C1C[C@H]2[C@H]3CCC(=O)[C@@]3(C)CC[C@@H]2[C@@]2(C)C=CC(=O)C=C12 here?
The activation was 3.97%.

How did the activation turn out when C[C@]12CC[C@H]3[C@@H](CCC4=CC(=O)CC[C@@H]43)[C@@H]1CC[C@@H]2OC(=O)CCC1CCCCC1 was run?
Its activation is -13%.

With CCN(CC)CCOC(=O)C(O)(c1ccccc1)c1ccccc1 as the compound, how does the activation read?
Its activation is 20.9%.

Which activation does the source give for CC(=O)OC1(c2ccccc2)CCN(CCc2ccccc2)CC1 here?
The activation was -10.7%.

How did the activation turn out when O=C1c2ccccc2C(=O)c2ccccc21 was run?
The activation was 0%.

How did the activation turn out when COc1ccc2c(c1)[C@]13CCCCC1C(C2)N(C)CC3 (some centres undefined) was run?
Its activation is 8.01%.

C[C@H]1C(=O)O[C@@H]2CCN3CC=C(COC(=O)[C@](C)(O)[C@]1(C)O)[C@H]23 was tested. Which activation did it give?
Its activation is -36.8%.

For CCCN1CCO[C@@H]2c3cc(O)ccc3OC[C@@H]21, which activation is on record?
Its activation is 15.2%.

How did the activation turn out when COC1=CC(C)=C[C@@H](C)[C@@H](O)[C@@H](C)CC(C)=CC=C[C@H](OC)[C@H]([C@@H](C)[C@@H](O)[C@H](C)[C@@]2(O)C[C@@H](O)[C@H](C)[C@@H](C(C)C)O2)OC1=O was run?
The activation was 6.87%.

With CC(C)[N+](C)(CCC(C(N)=O)(c1ccccc1)c1ccccc1)C(C)C as the compound, how does the activation read?
The activation was 27.7%.

For CCC(C)C(C)(COC(N)=O)COC(N)=O (centres undefined), which activation is on record?
The activation was 8.37%.

With CCN(Cc1ccc(Cl)nc1)/C(=C/[N+](=O)[O-])NC as the compound, how does the activation read?
The activation was -24.3%.

Which activation does the source give for Nc1ccc([As](=O)(O)O)cc1 here?
Its activation is -5.02%.

For CC(C)(O)C(Cl)(Cl)Cl, which activation is on record?
The activation was -9.6%.

Which activation does the source give for Clc1ccc(CCC(Cn2ccnc2)Sc2c(Cl)cccc2Cl)cc1 (centres undefined) here?
The activation was 18.6% and -21.6%.
